Data: PubChem BioAssay (EPA / NIEHS)
Activity calls are given as the source filed them. Rule for the calls: active = hit-call score of the fitted dose curve at least 0.9, where 1 is the maximum; inactive = score below 0.9.

How the values were obtained:
[1] = read-out: Transforming growth factor beta 1 (TGFb1), TGFB1 (gene 7040); experiment: BSK_KF3CT_TGFb1: BioMAP Diversity Plus: KF3CT Assay for Transforming growth factor beta 1 (TGFb1) Biomarker Activity (AID 2283072); details: primary human keratinocytes with fibroblasts; actives raise or lower the signal
Method in brief: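 Signal changes in either direction, relative to DMSO, define activity here. TGF-b1 is read by ELISA from a human keratinocyte-fibroblast co-culture 24 h post-dose.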

[2] = read-out: C-C motif chemokine 2 (Homo sapiens) (UniProt P13500); experiment: BSK_KF3CT_MCP1: BioMAP Diversity Plus: KF3CT Assay for Monocyte Chemoattractant Protein 1 (MCP1/CCL2) Biomarker Activity (AID 2283073); details: primary human keratinocytes with fibroblasts; actives raise or lower the signal
Method in brief: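 ELISA readout of MCP-1 after 24 h chemical dosing of a human skin primary co-culture of keratinocytes and foreskin fibroblasts. Activity was fitted in both directions against DMSO.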

[3] = read-out: Matrix Metallopeptidase 9 (MMP9), MMP9 (gene 4318); experiment: BSK_KF3CT_MMP9: BioMAP Diversity Plus: KF3CT Assay for Matrix Metallopeptidase 9 (MMP9) Biomarker Activity (AID 2283074); details: primary human keratinocytes with fibroblasts; actives raise or lower the signal;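 for AC50: MMP9 protein level quantified by ELISA in the co-culture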
Method in brief: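 Human keratinocyte and foreskin fibroblast co-culture exposed to chemicals for 24 h; MMP9 biomarker measured by ELISA, bidirectional fitting relative to DMSO; cytotoxicity tracked by SRB total protein staining in parallel cultures.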

[4] = read-out: urokinase plasminogen activator (uPA), PLAU (gene 5328); experiment: BSK_KF3CT_uPA: BioMAP Diversity Plus: KF3CT Assay for urokinase plasminogen activator (uPA) Biomarker Activity (AID 2283075); details: primary human keratinocytes with fibroblasts; actives raise or lower the signal
Method in brief: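 Primary human keratinocyte/foreskin fibroblast co-culture exposed to chemical; uPA measured by ELISA at 24 h. Bidirectional fit versus DMSO, with parallel SRB total-protein staining for cytotoxicity.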

CD40, CD40 (gene 958) [5] = experiment: BSK_LPS_CD40: BioMAP Diversity Plus: LPS Assay for CD40 Biomarker Activity (AID 2283076); details: primary human HUVEC with PBMC; actives raise or lower the signal
Method in brief: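 Cells were dosed, incubated 24 h, then assayed for CD40 by ELISA. Gain or loss of signal was analysed relative to DMSO controls. The culture paired human umbilical vein endothelium with peripheral blood mononuclear cells.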

[6] = read-out: E-selectin (Homo sapiens) (UniProt P16581); experiment: BSK_LPS_Eselectin: BioMAP Diversity Plus: LPS Assay for Eselectin Biomarker Activity (AID 2283077); details: primary human HUVEC with PBMC; actives raise or lower the signal
Method in brief: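 Primary human vascular co-culture (endothelium plus PBMC) was dosed with chemical, then E-selectin quantified by ELISA at 24 h. Endpoint values derive from bidirectional curve fitting relative to DMSO.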

[7] = read-out: Interleukin-8 (IL8), CXCL8 (gene 3576); experiment: BSK_LPS_IL8: BioMAP Diversity Plus: LPS Assay for Interleukin-8 (IL8) Biomarker Activity (AID 2283078); details: primary human HUVEC with PBMC; actives raise or lower the signal
Method in brief: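 Readout is IL-8 by ELISA, taken 24 h after compounds were added to LPS-stimulated endothelial/PBMC co-cultures. Both increases and decreases relative to DMSO control were scored through bidirectional fitting.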

[8] = BSK_LPS_SRB: Viability Assessment in the BioMAP Diversity Plus: LPS Assay (AID 2283079); details: primary human HUVEC with PBMC;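 note: total protein by sulforhodamine B absorbance as a cytotoxicity measure; measured one day after compound addition; fitted in both directions against DMSO so loss or gain of signal counts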
Method in brief: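 Readout is SRB absorbance at 560 nm (0.1% stain, TCA-fixed parallel cultures) as a total-protein cytotoxicity measure. Cells: primary human umbilical vein endothelium plus peripheral blood mononuclear cells, 24 h after chemical exposure; DMSO served as baseline.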

[9] = read-out: Interleukin-1 alpha (IL1a), IL1A (gene 3552); experiment: BSK_LPS_IL1a: BioMAP Diversity Plus: LPS Assay for Interleukin-1 alpha (IL1a) Biomarker Activity (AID 2283080); details: primary human HUVEC with PBMC; actives raise or lower the signal
Method in brief: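 ELISA read-out of IL-1 alpha from a human primary vascular co-culture (endothelium plus PBMC) under LPS, sampled 24 hours post-dosing. Activity was fitted in both directions relative to DMSO controls.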

[10] = read-out: Monocyte Chemoattractant Protein-1 (MCP1), CCL2 (gene 6347); experiment: BSK_LPS_MCP1: BioMAP Diversity Plus: LPS Assay for Monocyte Chemoattractant Protein-1 (MCP1) Biomarker Activity (AID 2283081); details: primary human HUVEC with PBMC; actives raise or lower the signal;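 for AC50: secreted MCP-1 protein quantified by ELISA in culture supernatant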
Method in brief: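 Human endothelial–PBMC co-cultures were dosed with chemical, then LPS-driven MCP-1 levels were quantified by ELISA at 24 h. Activity in either direction was fitted versus DMSO negative control.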

[11] = BSK_LPS_PGE2: BioMAP Diversity Plus: LPS Assay for Prostaglandin E2 (PGE2) Biomarker Activity (AID 2283082); details: primary human HUVEC with PBMC; actives raise or lower the signal;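 for AC50: secreted prostaglandin E2 measured by ELISA in LPS-stimulated co-culture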
Method in brief: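 Endpoint derived from bidirectional curve fitting versus DMSO of ELISA-measured PGE2 in LPS-stimulated human primary vascular co-culture (HUVEC with PBMC) harvested at 24 h.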

[12] = read-out: Macrophage colony-stimulating factor (MCSF), CSF1 (gene 1435); experiment: BSK_LPS_MCSF: BioMAP Diversity Plus: LPS Assay for Macrophage colony-stimulating factor (MCSF) Biomarker Activity (AID 2283083); details: primary human HUVEC with PBMC; actives raise or lower the signal
Method in brief: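 ELISA readout of M-CSF after 24 h compound exposure in a human endothelial/PBMC co-culture. Activity, in either direction, is fitted relative to DMSO vehicle.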

[13] = read-out: Tissue Factor, F3 (gene 2152); experiment: BSK_LPS_TissueFactor: BioMAP Diversity Plus: LPS Assay for Tissue Factor Biomarker Activity (AID 2283084); details: primary human HUVEC with PBMC; actives raise or lower the signal
Method in brief: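 ELISA signal for cell-surface Tissue Factor (CD142) was read 24 h after compound dosing of an LPS-stimulated human endothelial–PBMC primary co-culture. Gain or loss of signal was scored relative to DMSO.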

[14] = read-out: Tumor necrosis factor (Homo sapiens) (UniProt P01375); experiment: BSK_LPS_TNFa: BioMAP Diversity Plus: LPS Assay for Tumour Necrosis Factor alpha (TNFa) Biomarker Activity (AID 2283085); details: primary human HUVEC with PBMC; actives raise or lower the signal
Method in brief: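 Primary human vascular co-culture of HUVEC and PBMC; TNFa ELISA 24 h after treatment, analysed as increase or decrease relative to DMSO control.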

[15] = read-out: Vascular cell adhesion molecule 1 (VCAM1), VCAM1 (gene 7412); experiment: BSK_LPS_VCAM1: BioMAP Diversity Plus: LPS Assay for Vascular cell adhesion molecule 1 (VCAM1) Biomarker Activity (AID 2283086); details: primary human HUVEC with PBMC; actives raise or lower the signal
Method in brief: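 Primary human vascular co-culture (umbilical vein endothelium plus PBMC) stimulated with LPS received chemical; 24 h later VCAM-1 was read by ELISA. Overt cytotoxicity was assessed by sulforhodamine B staining of parallel cultures at the same time point.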

CD38, CD38 (gene 952) = experiment: BSK_SAg_CD38: BioMAP Diversity Plus: SAg Assay for CD38 Biomarker Activity (AID 2283087); details: primary human HUVEC with PBMC; actives raise or lower the signal
Method in brief: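 Fluorescence ELISA of cell-surface CD38 served as the read-out, with either increase or decrease fitted against DMSO controls. Cells were a human umbilical vein endothelium plus PBMC co-culture under SEB/TSST-1 stimulation, measured 24 h after dosing.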

CD40, CD40 (gene 958) [16] = experiment: BSK_SAg_CD40: BioMAP Diversity Plus: SAg Assay for CD40 Biomarker Activity (AID 2283088); details: primary human HUVEC with PBMC; actives raise or lower the signal
Method in brief: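 Compounds were dosed onto a human primary endothelial–PBMC co-culture, and after 24 h CD40 was quantified by ELISA using a fluorescence signal. Activity in either direction was fitted relative to DMSO.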

CD69, CD69 (gene 969) = experiment: BSK_SAg_CD69: BioMAP Diversity Plus: SAg Assay for CD69 Biomarker Activity (AID 2283089); details: primary human HUVEC with PBMC; actives raise or lower the signal;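 for AC50: cell surface CD69 protein quantified by ELISA with fluorescence detection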
Method in brief: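 Primary human vascular co-culture (umbilical vein endothelium with peripheral blood mononuclear cells) exposed to test chemical for 24 h. CD69 levels quantified by fluorescence ELISA; DMSO served as negative control for bidirectional fitting.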

[17] = read-out: Monocyte Chemoattractant Protein-1 (MCP1), CCL2 (gene 6347); experiment: BSK_SAg_MCP1: BioMAP Diversity Plus: SAg Assay for Monocyte Chemoattractant Protein-1 (MCP1) Biomarker Activity (AID 2283090); details: primary human HUVEC with PBMC; actives raise or lower the signal
Method in brief: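 MCP-1 levels in the endothelial–PBMC SAg co-culture were quantified by ELISA at 24 h post-dosing; both increases and decreases versus DMSO scored. Cytotoxicity monitored by SRB total protein in parallel cultures.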

[18] = read-out: E-selectin (Homo sapiens) (UniProt P16581); experiment: BSK_SAg_Eselectin: BioMAP Diversity Plus: SAg Assay for Eselectin Biomarker Activity (AID 2283091); details: primary human HUVEC with PBMC; actives raise or lower the signal
Method in brief: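 Co-culture: HUVEC + PBMC. Dose compound; 24 h. ELISA for E-selectin. Bidirectional fit vs DMSO.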

Measured: AC50

Sequence of Tumor necrosis factor (Homo sapiens) (P01375 whole entry, looked up): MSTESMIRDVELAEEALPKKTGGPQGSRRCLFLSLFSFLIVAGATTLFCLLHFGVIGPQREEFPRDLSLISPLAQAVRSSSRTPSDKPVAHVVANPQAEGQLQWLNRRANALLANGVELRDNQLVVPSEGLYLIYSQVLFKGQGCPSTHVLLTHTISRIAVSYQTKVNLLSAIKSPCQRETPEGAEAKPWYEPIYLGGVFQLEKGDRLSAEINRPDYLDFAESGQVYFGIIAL
Sequence of E-selectin (Homo sapiens) (P16581 whole entry, looked up): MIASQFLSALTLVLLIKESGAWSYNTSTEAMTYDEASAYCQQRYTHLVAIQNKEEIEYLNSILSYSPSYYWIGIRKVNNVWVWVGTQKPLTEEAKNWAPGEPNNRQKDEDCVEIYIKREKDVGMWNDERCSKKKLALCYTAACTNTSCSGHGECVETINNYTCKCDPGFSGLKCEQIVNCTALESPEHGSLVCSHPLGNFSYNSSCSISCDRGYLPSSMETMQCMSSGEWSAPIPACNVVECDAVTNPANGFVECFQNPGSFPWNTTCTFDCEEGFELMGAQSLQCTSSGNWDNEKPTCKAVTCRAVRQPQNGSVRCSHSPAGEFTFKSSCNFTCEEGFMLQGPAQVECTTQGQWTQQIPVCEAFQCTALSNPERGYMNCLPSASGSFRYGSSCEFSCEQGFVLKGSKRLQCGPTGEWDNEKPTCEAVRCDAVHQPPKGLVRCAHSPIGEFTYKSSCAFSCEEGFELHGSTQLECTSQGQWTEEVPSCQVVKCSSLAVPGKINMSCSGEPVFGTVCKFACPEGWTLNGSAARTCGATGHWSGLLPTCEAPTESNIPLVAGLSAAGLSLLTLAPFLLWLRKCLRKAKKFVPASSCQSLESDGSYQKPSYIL

CCC(C)(C#N)N=NC(C)(C#N)CC (stereo not drawn)
inactive: [1] | [2] | [3] | [4] | CD40, CD40 (gene 958) [5] | [6] | [7] | [8] | [9] | [10] | [11] | [12] | [13] | [14] | [15] | CD38, CD38 (gene 952) | CD40, CD40 (gene 958) [16] | CD69, CD69 (gene 969) | [17] | [18]

CC(C)O.CC(C)O.OCCN(CCO)CCO.OCCN(CCO)CCO.[Ti]
inactive: [1] | [2] | [3] | [4] | CD40, CD40 (gene 958) [5] | [6] | [7] | [8] | [9] | [10] | [11] | [12] | [14] | [15] | CD38, CD38 (gene 952) | CD40, CD40 (gene 958) [16] | CD69, CD69 (gene 969) | [17] | [18]
active: [13] 1.38 µM

Oc1cccc(-c2ccccc2)c1
inactive: [1] | [2] | [4] | [7] | [9] | [12] | [14] | CD38, CD38 (gene 952) | CD69, CD69 (gene 969)
active: [3] 31.5 µM | CD40, CD40 (gene 958) [5] 20 µM | [6] 32.5 µM | [8] 29.8 µM | [10] 4.9 µM | [11] 8.25 µM | [13] 33.3 µM | [15] 20 µM | CD40, CD40 (gene 958) [16] 30.8 µM | [17] 20 µM | [18] 33.6 µM

CCOC(=O)CCN(SN(C)C(=O)Oc1cccc2c1OC(C)(C)C2)C(C)C
active: [15] 20 µM | CD38, CD38 (gene 952) 30 µM | CD40, CD40 (gene 958) [16] 29.6 µM | CD69, CD69 (gene 969) 29.3 µM | [17] 32 µM | [18] 27.7 µM
inactive: [1] | [2] | [3] | [4] | CD40, CD40 (gene 958) [5] | [6] | [7] | [8] | [9] | [10] | [11] | [12] | [13] | [14]

CCCCCCCCCCCCN(C)C
inactive: [1] | [2] | [3] | [4] | CD40, CD40 (gene 958) [5] | [6] | [7] | [8] | [9] | [10] | [11] | [12] | [13] | [14] | [15] | CD38, CD38 (gene 952) | CD40, CD40 (gene 958) [16] | CD69, CD69 (gene 969) | [17] | [18]

Cc1cccc(OP(=O)(Oc2cccc(C)c2)Oc2cccc(C)c2)c1
inactive: [1] | [2] | [4] | CD40, CD40 (gene 958) [5] | [6] | [7] | [8] | [9] | [10] | [11] | [12] | [15] | CD38, CD38 (gene 952) | CD40, CD40 (gene 958) [16] | CD69, CD69 (gene 969) | [17] | [18]
active: [3] 20.3 µM | [14] 32.3 µM

CCN(CC)C(=O)C(Cl)=C(C)OP(=O)(OC)OC
inactive: [1] | [2] | [3] | [4] | CD40, CD40 (gene 958) [5] | [6] | [7] | [8] | [9] | [10] | [11] | [12] | [14] | [15] | CD38, CD38 (gene 952) | CD40, CD40 (gene 958) [16] | CD69, CD69 (gene 969) | [17] | [18]
